PubChem BioAssay AID2551 (National Center for Advancing Translational Sciences (NCATS), 2010)
About 17,000 (5.5%) of roughly 310,000 compounds were called active. About 11% were inconclusive and are not listed. The call rests on the fitted dose curve; in most records, active means well fitted inhibition curve with a large enough effect; inconclusive means small, poorly fitted or top-dose-only effect, or effect the other way; inactive means no such curve, though single readings can be large or run the other way. The full list was thinned out, with actives kept by preference.

Target: Nuclear receptor ROR-gamma (Mus musculus) (UniProt P51450)
Test: qHTS for inhibitors of ROR gamma transcriptional activity; further: nearly all actives have a fitted effect of over 60% in size
Conditions: Drosophila S2 Gal4-RORgamma UAS-luciferase reporter, 20 h; series mostly up to 53.6 µM; activity change, negative = inhibition: at the top concentration
Method in brief: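 Schneider cells (Drosophila), stable Gal4 DBD–ROR gamma + UAS-luc; 1 hr cmpd preincubation; Cu2+ induction 700 uM final; 20 hr ambient; luminescence.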
On the % scale 0 is the no-effect control and ±100 the full control effect; potency means the concentration at half of the fitted maximal effect.

Sequence of Nuclear receptor ROR-gamma (Mus musculus) (P51450 whole entry, looked up): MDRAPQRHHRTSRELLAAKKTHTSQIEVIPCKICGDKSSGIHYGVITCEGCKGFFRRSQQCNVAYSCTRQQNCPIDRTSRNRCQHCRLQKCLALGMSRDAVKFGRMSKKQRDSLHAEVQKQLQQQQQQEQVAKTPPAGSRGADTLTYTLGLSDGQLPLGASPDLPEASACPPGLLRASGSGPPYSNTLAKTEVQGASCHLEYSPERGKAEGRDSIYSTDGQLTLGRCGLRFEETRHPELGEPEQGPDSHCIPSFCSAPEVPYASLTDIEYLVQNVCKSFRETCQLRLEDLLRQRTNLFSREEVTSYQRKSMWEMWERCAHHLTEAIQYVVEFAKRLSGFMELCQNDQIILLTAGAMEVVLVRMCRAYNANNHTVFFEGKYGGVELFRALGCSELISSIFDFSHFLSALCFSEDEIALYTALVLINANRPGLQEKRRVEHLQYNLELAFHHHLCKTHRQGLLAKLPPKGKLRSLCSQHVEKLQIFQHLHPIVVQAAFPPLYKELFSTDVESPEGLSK

Structure (SMILES) | activity change, negative = inhibition | Potency
Cc1cc(C)nc(NC2=NCC(=O)N2c2ccc(Cl)cc2)n1 |  | 0.224 µM (active)
Cc1cc(C)n(-c2c(F)c(F)c(COC(=O)c3ccccc3)c(F)c2F)n1 | 22% (inactive) | 
O=C(NCC(=O)N1CCN(c2ccccc2O)CC1)c1ccc2ccccc2c1 | 6.01% (inactive) | 
Cc1cc(Cl)ccc1C(=O)C1CCCN(C(=O)c2nonc2C)C1 (stereo not drawn) | 25.8% (inactive) | 
COc1ccccc1C(=O)N/C(=C/c1ccc2c(c1)OCO2)C(=O)Nc1cccc(C(=O)O)c1 | 5.47% (inactive) | 
O=C(Cn1ncc2c3ccccc3n(Cc3ccccc3)c2c1=O)NCCCN1CCOCC1 | -2.33% (inactive) | 
COCCNc1ccc(-c2n[nH]c(=O)c3ccccc23)cc1[N+](=O)[O-] | -3.41% (inactive) | 
COc1ccc(C)cc1NC(=O)NCCCCc1ccccc1 | 33.6% (inactive) | 
Cc1cccc(S(=O)(=O)N2CN(CC3CCCO3)c3nc4ccccc4nc32)c1 (stereo not drawn) | 0.765% (inactive) | 
CCOc1ccc2nc(NC(=O)CSc3nc4c(c(=O)n(C)c(=O)n4C)n3CC)sc2c1 | 8.92% (inactive) | 
Cn1nc(-c2ccccc2)c2cc([N+](=O)[O-])ccc21 | -15.4% (inactive) | 
CCCN(CC1COc2ccccc2O1)C(=S)Nc1ccc(C)cc1 (stereo not drawn) |  | 15.8 µM (active)
COc1ccc(C(=O)C[n+]2ccc(C)cc2)cc1 | 0.679% (inactive) | 
Cc1ccccc1OCC(=O)Nc1nnc(S(=O)(=O)N2CCCC2)s1 | 14.6% (inactive) | 
O=C(/C=C/Sc1ncn[nH]1)c1ccc(Cl)cc1 |  | 4.47 µM (active)
Cc1oc(-c2ccccc2F)nc1CS(=O)CC(=O)NCCN1CCCCC1C (stereo not drawn) | -5.2% (inactive) | 
CC1=NN(C(=O)c2ccccc2Br)C(O)(c2cccnc2)C1 (stereo not drawn) |  | 5.62 µM (active)
O=C(Nc1ccc(Cl)cc1)c1cccc(OC(=S)N2CCOCC2)c1 | 25.6% (inactive) | 
O=C(CSc1n[nH]c(=O)n1-c1ccccc1)Nc1ccccc1C(F)(F)F | -8.7% (inactive) | 
Cn1c(=O)cc(OCC(=O)N2CCN(c3ccccc3F)CC2)c2ccccc21 | -6.44% (inactive) | 
Clc1ccc2nc(CSc3ccccc3)cn2c1 |  | 14.1 µM (active)
COc1ccc(N2CCN(C(=O)c3ccc(N4CCCCS4(=O)=O)cc3)CC2)cc1 | 29.1% (inactive) | 
C=CCn1c(SCC(=O)CC(=O)OCC)nc2cc(C(=O)N3CCC(C(N)=O)CC3)ccc2c1=O | 15% (inactive) | 
Cc1nn(C)cc1C(=O)NNC(=S)Nc1ccc(Cl)cc1 |  | 11.2 µM (active)
Cc1ccn2c(=O)c(C(=O)NCCC3=CCCCC3)c(O)nc2c1 | -18.2% (inactive) | 
Cc1ccc(-n2cc(CN(C)Cc3nccn3C)c(-c3cccc(C)c3)n2)cc1 |  | 7.94 µM (active)

Structure (SMILES) | activity change, negative = inhibition | Potency
CC(=O)c1cccc(NC(=S)N2CCCC2)c1 | -4.06% (inactive) | 
Cc1ccc(S(=O)(=O)c2nc(-c3cccs3)oc2NCc2cccnc2)cc1 | 7.35% (inactive) | 
Cc1ccc(-c2cc(C(=O)N/N=C/C=C/c3ccccc3)n[nH]2)o1 |  | 7.08 µM (active)
Cc1cc(=O)oc2c3c(cc(OCC(=O)NCc4ccccn4)c12)OC(C)(C)CC3 | 5.08% (inactive) | 
COC(=O)CNC(=O)c1ccc(OC2CCN(C(=O)C3CC3)CC2)cc1 | 9.4% (inactive) | 
CC(c1ccccn1)N(CCN(C)C)C(=S)Nc1ccccc1F (stereo not drawn) | -43.2% (inactive) | 
CCC(=O)Nc1ccc(C(=O)Nc2ccc3c(c2)C(=O)N(CC2CCCO2)C3=O)cc1 (stereo not drawn) | -9.45% (inactive) | 
Cc1cccc(N(Cc2ccccc2)C(=O)c2ccccc2F)c1 | 2.6% (inactive) | 
COc1ccc2[nH]c(C)c(CCN(Cc3cccs3)C(=S)Nc3ccccc3OC)c2c1 | 38.3% (inactive) | 
CCOC(=O)c1cccnc1NC(=O)c1ccncc1 | 25% (inactive) | 
COc1ccc(NC(=O)CNC(=O)Cc2ccccc2)cc1OC | 0.651% (inactive) | 
Cc1ccc(C(C[N+](=O)[O-])c2c(C)cc3ccccn23)cc1 (stereo not drawn) |  | 22.4 µM (active)
Cc1cc(C)nc(N/N=C/c2c(CO)cnc(C)c2O)n1 | -28.5% (inactive) | 
Cc1ccc(S(=O)(=O)N2CCOCC2)cc1C(=O)NCc1ccc(F)cc1 | 28.3% (inactive) | 
C=CCNC(=O)CSc1nc2scc(-c3ccco3)c2c(=O)n1CC=C | 2.33% (inactive) | 
Cc1nc(NC(=O)c2ccc3c(c2)OCCO3)ccc1Br | -8.45% (inactive) | 
CCOc1ccc(NC(=S)N2CCC(N(C)CC3CCCO3)CC2)cc1 (stereo not drawn) | -15.5% (inactive) | 
COc1ccc(CNC(=O)/C(C#N)=C/c2cccc(OC)c2OC)cc1 | -22.3% (inactive) | 
COc1ccc(C(C)NC(=O)C23CC4CC(CC(C4)C2)C3)cc1 (stereo not drawn) | 7.13% (inactive) | 
O=C(NCc1ccccn1)Nc1ccc(F)cc1 | 9% (inactive) | 
CC(=O)c1c(C)oc2ccc(NS(=O)(=O)c3ccccc3)cc12 | 13.9% (inactive) | 
Cc1noc(C)c1C(=O)NCCc1ccc(S(N)(=O)=O)cc1 | 6.01% (inactive) | 
Cc1cc(C)nc(N/N=C/c2ccncc2)n1 | -20.5% (inactive) | 
O=C(NC1CCN(Cc2ccccc2)CC1)c1c(F)cccc1F | 1.32% (inactive) | 
C=CCn1c(SCC(=O)NCCCO)nc2sc3c(c2c1=O)CCC3 | 12.8% (inactive) | 
COc1ccccc1CNC(=O)c1ccc(SC)cc1OC | 42% (inactive) | 

Structure (SMILES) | activity change, negative = inhibition | Potency
O=C1CN(C(=O)c2cc(F)cc(F)c2)c2ccccc2N1 | 0.531% (inactive) | 
CCN(CCn1cccn1)Cc1cn[nH]c1-c1ccc(OC)cc1F | 1.4% (inactive) | 
Cc1cc(S(=O)(=O)NCc2ccccn2)c(Cl)cc1Cl |  | 7.08 µM (active)
Cc1cccc(OC(C)C(=O)N2CCc3ccccc3C2)c1 (stereo not drawn) | -19.3% (inactive) | 
COCCNC(=O)CSc1nc2sccc2c(=O)n1-c1ccccc1 | 35.1% (inactive) | 
COc1ccc(-c2nc3ccccc3n2CCC(C)C)cc1OC |  | 11.2 µM (active)
COc1ccccc1-c1nnc(NC(=O)c2ccc3ncsc3c2)o1 |  | 0.501 µM (active)
O=C(CCc1nnc2ccc(NCCCN3CCCC3=O)nn12)NCc1ccccc1Cl | -9.05% (inactive) | 
COc1ccc(OCCCCN2CCC(C)CC2)cc1 | 3.61% (inactive) | 
COc1ccccc1NC(=O)CSc1nnc(CNC(=O)c2ccccc2F)o1 | -11.2% (inactive) | 
CCC(C)c1ccc(NC(=S)N2CCCC2)cc1 (stereo not drawn) |  | 8.91 µM (active)
C=CCc1cccc(/C=N/NC(=O)COc2ccc(-n3cnnn3)cc2)c1O |  | 8.91 µM (active)
O=C(CCCCCn1c(=S)[nH]c2cc3c(cc2c1=O)OCO3)N1CCN(c2ccc(F)cc2)CC1 |  | 4.47 µM (active)
NC(=O)c1cc(S(=O)(=O)N2CCCC2)ccc1OCc1ccc(F)cc1 | 13.3% (inactive) | 
CCOc1ccc(NC(=O)CC(Cc2ccc(Cl)cc2)C(=O)O)cc1 (stereo not drawn) | 3.83% (inactive) | 
CCN(CC)S(=O)(=O)c1ccc(N2CCN(C)CC2)c(NC(=O)Nc2ccccc2F)c1 | -26.7% (inactive) | 
Cc1cc(C)cc(N(CC(=O)NC2CCCC2)C(=O)CCC(=O)Nc2cc(C)on2)c1 | 2.25% (inactive) | 
Cc1[nH]c2ccccc2c1C(=O)CN1CC(C)CC(C)C1 (stereo not drawn) | -3.29% (inactive) | 
COc1cc(NC(=O)CCS(=O)(=O)c2ccc3c(c2)oc(=O)n3C)cc(OC)c1 | 10.4% (inactive) | 
NC(=O)Nc1ccccc1C(=O)NCCc1ccccc1 | 18.4% (inactive) | 
Cc1ccc(-c2csc(N3CCN(c4cc5c(cc4Cl)nc(-c4ccncc4)n5CCOCCO)CC3)n2)cc1 | -30.6% (inactive) | 
O=C(Nc1cccc(-c2nc3ccccc3[nH]2)c1)c1ccc(C(=O)Nc2cccc(-c3nc4ccccc4[nH]3)c2)cc1 |  | 2 µM (active)
COc1ccc(N2C(=O)C3C(C2=O)C(C(=O)c2ccccc2)N2CCCC32)cc1 (stereo not drawn) |  | 11.2 µM (active)
COc1ccc(NC(=O)NN2CCN(C)CC2)c(OC)c1 | 10.2% (inactive) | 
Cc1ccc(N2CCN(C(=O)c3cccs3)CC2)c(C)c1 | -16.4% (inactive) | 
CC(C)(c1ccccc1)c1ccc(OCCN2CCCC2)cc1 | -9.7% (inactive) | 

Structure (SMILES) | activity change, negative = inhibition | Potency
O=C(c1ccc(CS(=O)(=O)c2ccccc2)o1)N1CCN(c2ccccc2)CC1 | 18.4% (inactive) | 
CN(C(=O)COc1ccccc1)c1nnc(-c2ccncc2)s1 | -43.6% (inactive) | 
CCCCC(O)(CCCC)C(=O)NN(C(=O)CCl)c1ccccc1 |  | 12.6 µM (active)
CSc1cccc(NC(=S)N(C(C)C)C(C)c2ccccn2)c1 (stereo not drawn) |  | 22.4 µM (active)
Cc1nc2ccc(C(=O)N(C)CC3CCCN(CCc4ccc(Cl)cc4)C3)cc2[nH]1 (stereo not drawn) | -7.12% (inactive) | 
CC1CC(C)CN(CCOc2cccc3ccccc23)C1 (stereo not drawn) | -13.7% (inactive) | 
OC(CNC1CCCC1)COc1ccc(F)cc1 (stereo not drawn) | -1.27% (inactive) | 
O=C(CCc1nnc2ccc(NCc3ccco3)nn12)Nc1cc(F)ccc1F | 12.4% (inactive) | 
O=C(NCc1cccs1)c1ccc(Br)o1 | 5.95% (inactive) | 
O=C(N/N=C/c1ccccn1)c1ccc(S(=O)(=O)N2CCCCCC2)cc1 | -13.7% (inactive) | 
Cc1cc(Cl)ccc1OCCCC(=O)Nc1cccc(-n2cnnn2)c1 | 35% (inactive) | 
Cc1ccc(S(=O)Cc2ccc(C(=O)N3CCN(C4CCCCC4)CC3)o2)cc1 (stereo not drawn) | -17% (inactive) | 
O=c1ccc(-c2ccc(S(=O)(=O)Nc3ccccc3)o2)n[nH]1 | -24.5% (inactive) | 
CCC(=O)N1c2ccc(S(=O)(=O)NCc3ccco3)cc2CC1C (stereo not drawn) | 5.4% (inactive) | 
CCOC(=O)c1sc(NC(=O)c2cc(S(=O)(=O)N3CCOCC3)ccc2C)nc1C | 5.65% (inactive) | 
Oc1ccc2ccccc2c1C=Nc1ccccc1 | -30.3% (inactive) | 
O=C(Nc1ccccc1C(=O)Nc1ccncc1)c1ccc([N+](=O)[O-])cc1 | 25.4% (inactive) | 
Cc1c(NC(=O)/C=C/C(=O)O)cccc1[N+](=O)[O-] | -4.11% (inactive) | 
O=C(NN=C1CCC(=NNC(=O)c2cccnc2)CC1)c1cccnc1 | -37.9% (inactive) | 
COc1ccc(OCCC(=O)c2ccc(OC)cc2)cc1 | -24.6% (inactive) | 
Cc1ccc(NC(=S)N(CCN2CCCCC2)Cc2ccco2)cc1C |  | 10 µM (active)
COc1ccc(C(=O)NC2CCN(C(=O)Nc3ccc(F)cc3)CC2)cc1 | -0.284% (inactive) | 
O=C(COC(=O)c1ccc(F)cc1)Nc1nc2ccc([N+](=O)[O-])cc2s1 | -1.04% (inactive) | 
CCCCc1nc(SCC(=O)Nc2nnc(C(C)C)s2)n[nH]1 | -7.48% (inactive) | 
Cc1c(C)c2ccc(OCC(=O)N3CCN(c4cccc(Cl)c4)CC3)cc2oc1=O | 0.847% (inactive) | 
